Sampled rows, rich in hits. Any-hit rate of the full collection: about 7.3%.
uPA generation = inhibitors of cell surface uPA generation | cell surface uPA generation assay, qHTS | Potency, µM (series often up to 38.3 µM), without a hit: at the top dose activity change, negative = inhibition, most hits filed as inhibitors | hit rate 0.31% among 330,000; active = well fitted inhibition curve with a large enough effect; inconclusive = small, poorly fitted or top-dose-only effect; inactive = no such curve, though single readings can be large or run the other way; tested in mouse RAW 264.7 cells; note: % is set by controls: 0 for no effect and ±100 for the full control effect; nearly all actives have a fitted effect of over 55% in size
Rab9 prom act = Rab9 promoter activation | Huh7 Rab9 promoter-luciferase reporter, luminescence, 24 h | Potency, µM (series often up to 9.22 µM), for inactives: top-dose activation, negative = inhibition, usual class: activators | hit rate 2.8% among 320,000 | AID 485297; note: % of control where 0% means no effect; nearly all actives have a fitted effect of over 60% in size
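Luminescence read-out: Huh7 cells stably expressing Rab9-luciferase, treated 24 h with compound at 37 °C, then lysed with luciferase reagent for 10 min at ambient before reading.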
NPC1 promoter act = activates the NPC1 promoter; Potency, µM (top dose mostly 9.22 µM), without a hit: at the highest dose activation, actives largely listed as activators; hit rate 2.4% among 320,000; Huh7 NPC1 promoter luciferase reporter, 24 h; note: % of control where 0% means no effect; nearly all actives have a fitted effect of over 60% in size
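In 1536-well qHTS, Huh7 cells harboring an NPC1 promoter–luciferase construct received compound for 24 h; activation was quantified by luminescence following luciferase reagent addition.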
ELG1 genotoxic = genotoxicity induction in ELG1-luciferase HEK293T cells; HEK293T ELG1-luciferase reporter, luminescence, 16 h; Potency, µM (series often up to 46 µM), inactives show top-dose activity change, positive = activation, usual class: activators; hit rate 1.3% among 330,000; AID 504466; note: % of control where 0% means no effect; nearly all actives have a fitted effect of over 60% in size
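Cells (2,000/well) expressing the ELG1-luciferase fusion are dosed by pin tool and kept 16 hr at 37 °C, 5% CO2. Signal comes from ONE-Glo luciferase reagent after 30 min at room temperature.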
SMN2 splice enh = increases expression of the SMN2 splice variant; HEK293 SMN2-luciferase splicing reporter, luminescence, 30-36 h; Potency, µM (series often up to 46.1 µM), inactives show at the top dose activity change, positive = activation, actives largely listed as activators; hit rate 2.8% among 210,000; AID 1458; note: % of control where 0% means no effect; nearly all actives have a fitted effect of over 55% in size
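HEK293 cells carry an SMN2 minigene-luciferase reporter in which exon 7 inclusion puts luciferase in frame. Cells were seeded at 2000 cells/well, attached for 10-12 hours, then exposed to compounds for 30-36 hours at 37C before ONE-Glo luminescence.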
FLuc modulator = counter-screen for miR-21 project: firefly luciferase inhibitors or activators | P08659 | hit rate 6.9% among 360,000 | Potency, µM (highest dose often 57.5 µM), inactives show at the top dose activity change, negative = inhibition, most hits filed as inhibitors | purified FLuc, Km substrates, luminescence inhibition;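 note: plate controls were vehicle for no effect and reference inhibitor for full effect; nearly all actives have a fitted effect of over 55% in size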
Target sequence (P08659 whole entry, looked up): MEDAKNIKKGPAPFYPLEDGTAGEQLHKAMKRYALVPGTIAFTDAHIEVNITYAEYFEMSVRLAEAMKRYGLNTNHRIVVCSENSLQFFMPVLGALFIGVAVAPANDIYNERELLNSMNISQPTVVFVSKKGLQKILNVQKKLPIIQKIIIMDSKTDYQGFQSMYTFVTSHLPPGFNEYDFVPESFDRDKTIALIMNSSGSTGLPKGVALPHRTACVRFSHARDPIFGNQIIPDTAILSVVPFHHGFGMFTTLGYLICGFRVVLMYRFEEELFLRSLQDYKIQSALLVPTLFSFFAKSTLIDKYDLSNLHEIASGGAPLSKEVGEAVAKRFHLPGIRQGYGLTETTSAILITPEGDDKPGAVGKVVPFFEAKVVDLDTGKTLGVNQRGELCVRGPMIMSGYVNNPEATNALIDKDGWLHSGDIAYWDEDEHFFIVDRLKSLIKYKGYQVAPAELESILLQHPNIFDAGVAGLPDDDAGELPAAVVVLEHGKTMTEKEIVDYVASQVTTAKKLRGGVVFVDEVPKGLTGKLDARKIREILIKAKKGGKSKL
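Biochemical qHTS of compounds, final roughly 60 µM downward over six points, against 10 nM purified firefly luciferase using Km concentrations of substrates (10 uM D-luciferin, 10 uM ATP) in Tris acetate pH 7.5 buffer; luminescence output.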
An asterisk follows results filed as active; ? = inconclusive; . = not tested or not shown; [ ] = remark or other dose. Unless noted, calls come from the whole dose curve; as a rule, active = well fitted curve in the direction sought with a large enough effect; inconclusive = small, poorly fitted or top-dose-only effect, or another doubt; inactive = no such curve, though single readings can be large; an effect the other way counts as inactive or inconclusive. Potency is the fitted concentration of half-maximal effect.

SMILES	uPA generation	Rab9 prom act	NPC1 promoter act	ELG1 genotoxic	SMN2 splice enh	FLuc modulator
COc1ccc2c(c1)c1c(c(=O)n(Cc3ccccc3)c(=O)n1CC(=O)Nc1ccccc1F)n2C	.	.	.	.	.	-3%
CCNS(=O)(=O)c1ccc2nc(NC(=O)c3cccnc3)sc2c1	-2%	?	24%	8%	10%	21µM*
CC1CCCCC1NC(=O)c1ccc2c(c1)OCCO2 (centres undefined)	5%	29%	12%	12%	.	?
O=C(Nc1cccnc1)Nc1ccc2c(c1)OCO2	-6%	?	?	17%	?	12µM*
CCOC(=O)c1sc(NC(=O)Nc2ccc(Cl)cc2)nc1C	-1%	?	4µM*	2%	?	2.7µM*
O=C(NCc1cccnc1)c1ccc(-c2ccc(Cl)cc2)o1	-15%	-1%	-3%	0%	.	?
CCOc1ccc(/C=C2\SC(=S)N(CC(=O)NCCCN3CCOCC3)C2=O)cc1	-2%	19%	1%	-8%	.	3µM*
Cc1ccc(CNC(=O)c2ccc(CS(=O)(=O)Cc3ccc(C)cc3)o2)cc1	.	.	.	.	.	-1%
COC(=O)c1ccc(N=NN2CCOCC2)cc1	3%	?	?	?	11µM*	17µM*
O=C(Nc1cccc(NC(=O)c2ccc(-c3ccc(Br)cc3)o2)c1)c1ccccc1	-1%	3%	13%	7%	4%	2.7µM*
COc1cccc(OC)c1OCCCOc1ccc([N+](=O)[O-])cc1Cl	1%	3%	5%	-7%	-31%	-3%
CN(CC(=O)O)Cc1nc2ccccc2[nH]1	-5%	-3%	1%	?	1%	21µM*
O=C(CCS(=O)(=O)c1nc(-c2cccs2)cc(C(F)(F)F)n1)Nc1cc(Br)ccc1O	.	.	.	.	?	-20%
CCOC(=O)c1c(C)[nH]c(CCC(=O)NCc2ccccc2Cl)c1C	.	.	.	.	.	-10%
Cc1nc(Cl)sc1C(=O)Nc1ccccc1Cl	?	-1%	0%	3%	.	-16%
CC(=O)c1ccc(NC(=O)c2ccc(-n3cnnc3)cc2)cc1	.	.	.	.	.	1%
COC(=O)c1cc(-c2ccc(OC)cc2)n[nH]1	-1%	?	?	?	?	27µM*
Cc1c(NC(=O)c2cc(-n3cnnc3)ccc2Cl)cccc1-c1nc2ccccc2o1	0%	-2%	0%	-1%	7%	3.8µM*
Cc1ccc(NC(=O)CCc2c(C)nc3cc(-c4ccccc4)nn3c2C)cc1F	.	.	.	.	19%	11µM*
CCC(C)Oc1ccc(C(=O)Nc2ccc(CN3CCOCC3)cc2)cc1 (centres undefined)	?	-10%	-5%	-2%	.	15µM*
CCn1cnc2cc(NCc3nc4ccccc4n3C)ccc21	?	0.5µM*	0.79µM*	1.6µM*	7.1µM*	3µM*
Cc1ccc(CCNS(=O)(=O)c2ccc3c(c2)CCN3C(=O)CCC(=O)O)cc1	.	.	.	.	26%	3%
CCc1ccc(OCC(=O)N(Cc2ccco2)Cc2ccco2)cc1	.	.	.	.	-10%	-16%
CCOC(=O)c1ccc(NC(=O)CCn2nnc3ccccc32)cc1	3%	3%	-1%	6%	10%	0%
COc1ccc(CC(=O)Nc2nnc(C(C)(C)C)s2)cc1OC	-2%	-17%	-5%	-4%	-19%	-2%
SMILES	uPA generation	Rab9 prom act	NPC1 promoter act	ELG1 genotoxic	SMN2 splice enh	FLuc modulator
COc1ccc(NC(=O)Nc2ccc3c(c2)CCC3)cc1OC	2%	18%	9%	8%	13%	-5%
O=C(Nc1cccc(-c2nc3ncccc3o2)c1)c1cc2ccccc2o1	6%	?	?	-2%	1%	8.5µM*
COc1ccc(-c2nc(Cn3c(SCc4ccc(F)cc4)nc4ccncc43)c(C)o2)cc1OC	?	-8%	-4%	0%	-7%	13µM*
Cn1cc(C(=O)N/N=C/C(Br)=C/c2ccccc2)ccc1=O	5.6µM*	4%	1%	12%	4%[1.84 µM]	19µM*
COc1ccc(-n2ccnc2SCC(=O)Nc2cccc(OC)c2)cc1	.	.	.	.	.	-10%
CN(C)c1ccc(C(=O)OCC(=O)N2CCCC2)cc1	0%	27%	24%	?	.	-16%
CC(C)CCN(Cc1ccco1)C(=O)c1cc2c(Cl)nc3ccccc3c2s1	.	.	.	.	-10%	-2%
CCN(CC(=O)NCc1ccc(Cl)cc1)C(=O)CCc1ccccc1	0%	-4%	-5%	-7%	.	0%
Cc1ccc2c(CNCCc3ccccc3)c(C(=O)O)n(Cc3ccccc3C)c2c1	.	.	.	.	.	-4%
COc1ccc(CCNC(=O)CSc2n[nH]c(-c3ccccc3Cl)n2)cc1OC	.	.	.	.	.	-12%
CC(/C=N/NC(=O)c1nnn(-c2nonc2N)c1C(C)C)=C\c1ccco1	?	8%	-3%	1%[9.26 µM]	.	5.4µM*
COc1ccc2nc(/C(C#N)=C\c3ccc(C(=O)O)cc3)[nH]c2c1	3%	1%	-2%	2%	.	24µM*
CCC(=O)Nc1cccc(NC(C)=O)c1	.	?	-1%	2%	5%	5%
Cc1sc(NC(=O)c2sc3nc4c(C)cccc4cc3c2N)c(C#N)c1C	3%	?	26%	?	-4%	0.54µM*
Cc1[nH]c2ccc(C(=O)Nc3ccc(F)cc3)cc2c1C	.	.	.	.	.	24µM*
CCn1nc(NC(=O)c2ccncc2)c2cc3ccc(C)cc3nc21	.	-2%	4%	-2%	-13%	15µM*
Cc1cc(C)n2ncc(C(=O)NCc3ccc(Cl)cc3)c2n1	8%	-1%	-4%	-1%	-17%	-1%
O=c1oc2c(CN3CCCCC3)c(O)ccc2cc1-c1nc2ccccc2[nH]1	.	?	25%	?	.	9.5µM*
Cc1ccc(OCC(=O)NCC(=O)Nc2ccc(F)cc2)c([N+](=O)[O-])n1	2%	1%	-4%	-3%	0%	6%
Cc1nc(-c2coc3cc(O)c(C)cc3c2=O)cs1	-15%	?	?	?	25µM*	0.95µM*
COC(=O)c1ccccc1NC(=O)NCc1ccc2c(c1)CCN2C(=O)c1ccccc1	.	.	.	.	.	-11%
COc1ccc(C2=NOC(C(=O)N3CCOCC3)C2)cc1OC (centres undefined)	.	16%	15%	7%	13%	-1%
Cc1ccc(S(=O)(=O)N(C)c2ccc(C(=O)N(CC(C)C)C3CCS(=O)(=O)C3)cc2)cc1 (centres undefined)	-5%	1%	0%	-1%	.	6%
